From the supplement of paper PMC12632987

T1: USP38, Q8NB14
T1 chain: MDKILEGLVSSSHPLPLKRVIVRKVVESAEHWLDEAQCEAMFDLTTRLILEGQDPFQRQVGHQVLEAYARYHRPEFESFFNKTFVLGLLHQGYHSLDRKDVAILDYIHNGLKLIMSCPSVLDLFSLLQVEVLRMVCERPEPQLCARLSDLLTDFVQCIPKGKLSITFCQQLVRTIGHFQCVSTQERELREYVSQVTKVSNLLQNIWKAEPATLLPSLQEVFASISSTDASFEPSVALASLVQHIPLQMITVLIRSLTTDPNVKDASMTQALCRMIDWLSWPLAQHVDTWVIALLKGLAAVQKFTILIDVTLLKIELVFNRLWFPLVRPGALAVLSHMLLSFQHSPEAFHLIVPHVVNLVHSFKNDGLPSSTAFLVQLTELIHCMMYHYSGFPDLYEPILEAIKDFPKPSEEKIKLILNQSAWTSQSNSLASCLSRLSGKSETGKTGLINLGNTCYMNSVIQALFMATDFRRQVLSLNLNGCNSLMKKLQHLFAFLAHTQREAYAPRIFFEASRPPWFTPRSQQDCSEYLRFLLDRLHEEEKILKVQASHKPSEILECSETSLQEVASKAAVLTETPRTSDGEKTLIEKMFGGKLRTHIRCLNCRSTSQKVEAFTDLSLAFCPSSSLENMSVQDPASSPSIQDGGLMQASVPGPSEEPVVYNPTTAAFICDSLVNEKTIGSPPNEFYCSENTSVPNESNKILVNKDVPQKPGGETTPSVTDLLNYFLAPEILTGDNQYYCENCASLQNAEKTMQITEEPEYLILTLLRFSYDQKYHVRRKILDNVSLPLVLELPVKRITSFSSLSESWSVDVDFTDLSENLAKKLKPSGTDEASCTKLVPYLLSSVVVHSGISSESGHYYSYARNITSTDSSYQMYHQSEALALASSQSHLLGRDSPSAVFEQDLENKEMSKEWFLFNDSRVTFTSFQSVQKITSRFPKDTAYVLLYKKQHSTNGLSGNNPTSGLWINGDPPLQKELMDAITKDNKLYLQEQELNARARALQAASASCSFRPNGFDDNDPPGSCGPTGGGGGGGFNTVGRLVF


Biological target: T1, USP38, Q8NB14
Experiment: median log2 fold change of GCK-ALFA target abundance (FLAG IP / Myc IP barcode read proportion) (log2 ratio); each designed protein is fused to an ALFA-tag nanobody in HEK293 cells to bring the named protein to FLAG-tagged glucokinase (GCK); Myc marks an untargeted standard; higher = target protein stabilised (more abundant)
Conditions: target protein: 3xFLAG-MCP-GCK-ALFA reporter; HEK293 landing pad (RPLP)
Procedure, shortened: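 The readout is target abundance, the per-binder median log2 ratio of FLAG to Myc barcode read proportions. It came from HEK293 landing-pad cells carrying a recombined ALFA-nanobody-fused binder library, induced with 2 μg mL^−1 doxycycline and transfected with a plasmid for a FLAG-tagged target and a Myc-tagged standard. After 48 h, lysates were immunoprecipitated with anti-FLAG and anti-Myc, and circular RNA barcodes were reverse transcribed, amplified and sequenced. Each barcode needed a proportion of at least 10^−7 in both replicates and each binder at least 3 barcodes per replicate, a pseudocount of 10^−6 was added, and the replicates were pooled.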

Binder | median log2 fold change
usp_38_diff_out_18_28_402 (protein) MEEEIEKKIEEAEKRTDELIDEYVELGEKAFLKYHEDPSSEELLEKLDKLADELGKAAQAVNLMRENRDDPEKVEKEYAEFEKYYEKAKKLLEEIKKLLE | 0.282
usp_38_diff_out_18_28_412 (protein) SAAAVQATIDQMKADLDALIDEANEVSEKAFLKYGEDPSSTELLAAVNELWDHLGAAAQAVNDARRNRDNEAAVAAKAAEFKKHADKAKEKIAEIKKLIA | -0.188
usp_38_diff_out_18_28_399 (protein) EEEERRRLEEELRRLEEELDELIDEAVEAATKALTAHPGDEAVEALVRELFDHLGAAAAALREARELLRAGGDPEEVRRLLEEAREHLEKAREALKELKA | -0.117
usp_38_diff_out_18_28_396 (protein) AEAERAALEKRLAELQKRLDALITEATAAATAALEAHPDDAAVWALVAQLFDALGAAAAALQRARELLRAGGPLEEVQAALDEAEAHLAQAEALLAELKA | -0.054
usp_38_diff_out_18_28_415 (protein) MLEENRKKIEEAKKEADELIDKANKVATEGFLKYSEDPSNEELLKAVNELLDYVGKAAAAVVEMRENINDPEAVEEQLKKFKEAKEKAEKAIEEVKKLIA | 0.333
usp_38_diff_out_18_28_430 (protein) AEEEIKAKIEAAEKEMDKLIDEYVKVAEEAFLKLDESDKGEELEEAINKMADALGKAAAAVNEMRRNRDDPAAVEAELEKFKKAKKEAEEYIKKIKELLK | -0.244
usp_38_diff_out_18_28_410 (protein) KKEEIEKKIEEAEEELDKLIDEYVEVATEAFLKYHEDPSSEELLEKVRELADELGKAAKAVNEMRENKDNEEKVEEELEKFKKHKEEAEKLLKEVKELIK | -0.357
usp_38_diff_out_18_28_400 (protein) MQEEIQKIIEENEKKTNELIDKYTELGEKAFLAYHEDPSNEELLEKLDELADALGKAAKKVNEMRENKNDPEKVKEYSKEFEEYYKKAEALMKEIEKLLA | -1.05
usp_38_diff_out_18_28_406 (protein) SSEEIEKKIEEAKEETDKLIDRYVEISTAAFLKYHEDPSSEELLKKVNELADALGKAAKAVNEMRENKDNEEKVEKYLEEYKKYSEEAEKLLEEIEKLIK | 0.0217
usp_38_diff_out_18_28_417 (protein) MLEERRERLKEMEKEADELIDKYNEAATKGFLYYHEHPEAEEVLEAVDKLSDAVGAAAAAVNEMRENIEDEEAFKKEEEKFKEYKKEAEKYLEELEKLIA | -0.307
usp_38_diff_out_18_28_429 (protein) SMEEIKKKIEEAEKEADALIDEANEVATQGFLAYHENPEKTELLEAVNELWDALGKAAQAVNDMRENKNNPEKVEKELKKFKEAAKAAKEKIAKIKELIA | -0.434
usp_38_diff_out_18_28_404 (protein) MMEEIQKKIEEAEKEADKLIDEYTKAATEAFLKYAEDPSATELVEAVNKAADALGEAAKAVNEMRRHKDDPEKVEKELKKFEEAKKKAEEALKEIKKLIA | -0.178
usp_38_diff_out_18_28_416 (protein) MMKEIEEKIEKLEKEADELIDKATEAMTKGFLKINEDPNSEELIEAINKLSDAVGKAAHAVNLARRNKNNPEAVEKYEKEFEKAKKEAEKELKKLEELIK | -0.28
usp_38_diff_out_18_28_405 (protein) MQEEIEKKIEEAEKRTNELIDKYTEAATRAFEAYAEDPSKTELVKAINEASDALGKAAQAVNEMKRNKDDPEKVEKELKKFEEAYKKAEEAIAKIEELIA | 0.0557
usp_38_diff_out_18_28_420 (protein) MKEERLKKLEELEKRADALIDEYNELATKGFLKYHDDPSATEVLEAVNKLSDAVGAAAAAVNAMKENIDNEEAFEAEYKKFEEEEAKAKEYAEELKKLIA | 0.326
usp_38_diff_out_18_28_398 (protein) SAAERAELEAELAALQKELDALITEATAAATAALTAHPDSAEVWALVDALFDHLGAAAAALREARRLLREGGPLEEVRAALAAAQAHLAEARALLAELKA | 0.000517

Binder | median log2 fold change
usp_38_diff_out_18_28_419 (protein) MLEERQKKIEKLQKEADELIDKYTEAAEKGFLKYHEDPSAEEVLEAIKELSDHVGAAAAAVNEMKENIENEEKFEEELKKFKEHKKKALEALEKLKKLLA | 0.0382
usp_38_diff_out_18_28_421 (protein) MREERRKRIEELEKEADELIDEYEKLAREAFLYYHENPEAEEVLEAARRLGDAVGKAAAAVNEMKENIDDEEKFEEYEEEFKRYKAEAKEYAEELKKLLA | -0.848
usp_38_diff_out_18_28_427 (protein) ALAANQATIEKARAEADKLIDESNKILTEAYLAYHEDPSSKELLEAAKKLSDALGKAAQAVNDMRAHRHDAAAVAKHAKEFEKAAKEAKKAIEEIKKLLK | -0.128
usp_38_diff_out_18_28_414 (protein) MLEENKKKIEEMKKEADELIDKANEVMTQGYLAYADDPSNEELLKAIRELGDAVGAAAAAVREARENIENPEKVEKEKKKFEEAKKAAEEKIEEVKKLIA | 0.143
usp_38_diff_out_18_28_426 (protein) MLEENKKKIEKAKEEADKLIDEANKVATEGFLKYSENPENEELLKKINELWDAVGKAAQAVNDMRENIEDEEAVEKNLKKFEEAKKEAEKLIEELKKLIE | 0.0382
usp_38_diff_out_18_28_409 (protein) AKEEIEKKIEEAEKELDELIDEYVKISTEAFLKYHEDPSSKELLEAVNELADELGKAAQAVNEMRKNRDDKEAVEKQLKVFEEHKKKAEELLKKIKELIK | -0.273
usp_38_diff_out_18_28_422 (protein) SLAERRALIEELKKEADELIDEYTELATEAFLAYHENPDAEELLAAADALSDAVGAAAAAVREMREHLEDEAKVEAYTKEFKAQKKEAKEKAKELKKLLA | -0.0738
usp_38_diff_out_18_28_424 (protein) MAAEIQARIDAAKARADALIDEVEKVSTEAFLKYSEDPSMEELLEADRKLWDAAGTAAAAVRAMREHRDDPAAVDAELAVFEKAAAEAEKLIKEIKELIK | 0.0788
usp_38_diff_out_18_28_428 (protein) SQEEIQKLIEENRKKTDELIDEANKVATEAYLAYHDNPEATELLEAVDKLWDALGKAAQAVNEMRENRDDPEKVKKEAAKFEEAAKKAEEYIKKIKELIA | 0.0104
usp_38_diff_out_18_28_401 (protein) MEEEIEKKIKEAKEKTDEMIDEYVELGEQAFLKYHEDPSSEHLLELLNEAADALGKAAKAVNLMRENKDDPEKVEKELEKFKKYSEKAEKLFEEIKKELE | -0.818
usp_38_diff_out_18_28_425 (protein) MREEVERRIAELEARADALIDRAEEVSTKAFLAYSEDPSSEELLKKNDELWDAVGAAAAAVREMRENRDDPEAVAREEERFREAAARAEALIKEIEKLIK | -0.0591
usp_38_diff_out_18_28_403 (protein) MQEEVEKKIKEAEKKTDELIDKYTEAATAGFLKYAEDPSATELVEAVRAAADALGAAAQAVNEMKRNKDDPEKVEELLKKFEEAYKKAEEALKEIERLIA | -0.0578
usp_38_diff_out_18_28_413 (protein) MREENRKRIEEMEKKADELIDEANEVATEGYLKYADDPSNEELLKAIRELMDAVGEAAAAVREARENIDDPEKVEEEEKRFEEAYEKAKKKIKEVKELIK | -0.0716
usp_38_diff_out_18_28_411 (protein) KKEEIQEKIKKAEEKLDKLIDKYVEISTKAFLKYHENPESKELLEAVDKLADELGKAAQHVNLMRENKDDEEKVEKELKEFEEHSKKAEELLKKVEELIK | -0.206
usp_38_diff_out_18_28_407 (protein) MEEEIKEKIEEAKKRLDELIDRYVEIATKAFLKYHENPESKELLEKVRKLADELGKAAQAVNLMRENKDNEEKVEEELEKFEKHYEEAEKLLEEIEKLIK | -0.152
usp_38_diff_out_18_28_397 (protein) EEERREELERRLEELERELDALIREATEAATAALEAHPDSAEVWALVDALFDALGAAAAHLRRARELLREGGPLEEVERELEKAEAHLAEARALLAELKA | -0.194
